From PubChem
U2OS ROS induce: ROS inducers in U2OS cancer cells, primary screen, cell-based, H2DCF-DA fluorescence; 2% of 46,000 active; ROS induction (% of piperlongumine), % at 10 µM; AID 624156, 2012; U2OS ROS induction; in the data active = ROS induction above about 79%, passing the limit was not always enough;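 also: 0% = DMSO vehicle median and 100% = reference compound median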
YB-1 expression: inhibitors of YB-1 gene expression, primary screen, cell-based, fluorescence. U2OS, qRT-PCR YB-1 vs CDIP delta delta Cp, 16 h; stronger effect = higher value; zero = DMSO, each unit about twofold. delta delta Cp (YB-1 minus CDIP) (no concentration beside the values). 0.37% of 30,000 active. AID 434959, 2010;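 active = delta delta Cp rounded down to an integer at or above 3, about 3 SD of DMSO wells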;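 also: higher means less YB-1 transcript or more CDIP transcript relative to DMSO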
* hit, by the source's call. In the library only some 2.3% were active in any assay of this set; here they are far more common.

C[C@H](CO)N1C[C@H](C)[C@H](CN(C)C(=O)Nc2ccccc2)Oc2ncc(-c3cccc(C(F)(F)F)c3)cc2C1=O was read as U2OS ROS induce 98* and YB-1 expression 0.088.
Screening C[C@@H]1CN([C@@H](C)CO)C(=O)c2cc(NC(=O)Cc3ccccc3)ccc2O[C@@H]1CN(C)Cc1ccccc1 returned U2OS ROS induce 8 and YB-1 expression -0.11.
For CCOC(=O)C1=CN(c2ccc(C)cc2)C=C(C(=O)OCC)C1c1cccs1 the results were U2OS ROS induce 112*.
O=C(COc1ccccc1Br)Nc1ccc(C(=O)OC2CCCCC2)cc1 was read as U2OS ROS induce -2.
C=CCNC(=O)[C@H]1[C@@H]2C(=O)O[C@@H](c3ccccc3)[C@@H](c3ccccc3)N2[C@@H](c2ccccc2OCCO)[C@]12C(=O)N(C(=O)OCCOC)c1ccc(C#CC3(O)CCCCCC3)cc12 was read as U2OS ROS induce 95* and YB-1 expression 0.25.
Screening CCOC(=O)c1c(CSc2nc(C)ccc2C#N)oc2ccc(OC(C)=O)cc12 returned U2OS ROS induce 154* and YB-1 expression -0.55.
Screening Cc1sc(-n2cccc2)c(C(=O)NC(C)CCc2ccccc2)c1C (stereo not drawn) returned U2OS ROS induce 20.
`O=C(CN1C(=O)/C(=C/c2ccccc2)Sc2ccccc21)NC1CCCC1` gave U2OS ROS induce -1.
COc1cc(Cl)c(C)cc1NC(=O)CN(C)S(=O)(=O)c1ccc(Br)cc1 was read as U2OS ROS induce 7.
For Cc1ccc(OC(=O)c2c(-c3ccccc3)nnc3ccccc23)cc1 the results were U2OS ROS induce 10.
Screening CCOC(=O)c1csc(-c2cccs2)n1 returned U2OS ROS induce -1.
`CCOC(=O)c1c(NC(=O)c2ccco2)sc2c1CCCC2=O` gave U2OS ROS induce 5.
CCOC(=O)CSc1nc(-c2ccc(C)cc2)ns1 was read as U2OS ROS induce -6.
`COc1ccc(-c2nc(CNS(=O)(=O)c3ccc(NC(C)=O)cc3)cs2)cc1` gave U2OS ROS induce -7.
Screening CC(=O)O[C@@H]1[C@@H](O)[C@H](C)O[C@@H](O[C@H]2[C@@H]3C=CO[C@@H](O[C@@H]4O[C@H](CO)[C@@H](O)[C@H](O)[C@H]4O)[C@@H]3[C@@]3(CO)O[C@@H]23)[C@@H]1OC(=O)/C=C/c1ccc(O)cc1 returned U2OS ROS induce 73 and YB-1 expression 0.053.
Screening C[C@H](CO)N1C[C@H](C)[C@@H](CN(C)Cc2ccc3c(c2)OCO3)Oc2c(NC(=O)CCCCCC(=O)Nc3ccccc3N)cccc2C1=O returned U2OS ROS induce 39 and YB-1 expression 0.39.
For O=C(c1cc2ccccc2c(=O)o1)N1CCN(C(c2ccccc2)c2ccccc2)CC1 the results were U2OS ROS induce 3.
Screening Cc1noc(C)c1S(=O)(=O)Nc1ccc2c(c1)C(=O)N([C@H](C)CO)C[C@@H](C)[C@@H](CN(C)Cc1ccc(Cl)c(Cl)c1)O2 returned U2OS ROS induce 101* and YB-1 expression -0.044.
CCc1ccc(N2C(=O)c3ccccc3NC2(C)C)cc1 was read as U2OS ROS induce -20.
Screening S=c1[nH]n(-c2ccc(Cl)cc2)c(=S)s1 returned U2OS ROS induce 1 and YB-1 expression 5*.
Screening COc1ccc(CC(=O)Nc2ccc(OC)cc2)cc1 returned U2OS ROS induce -7.
Cc1nc2ccc(-c3nc4ccc(NC(=O)c5cccs5)cc4[nH]3)cc2[nH]1 was read as U2OS ROS induce -11.
Cc1ccc(-c2nc(S(=O)(=O)c3ccc(F)cc3)c(NCc3ccco3)o2)cc1 was read as U2OS ROS induce 6.
`COC(=O)c1c(C)oc2ccc(N(C(C)=O)S(=O)(=O)c3ccc4ccccc4c3)cc12` gave U2OS ROS induce 58.
For O=C1CC(c2ccc(O)c(O)c2)Oc2cc(O)ccc21 (stereo not drawn) the results were U2OS ROS induce 6 and YB-1 expression 0.037.
CC(=O)n1c(C=NCc2ccccc2)c(O)c2ccccc21 was read as U2OS ROS induce 2.
